Hit rate of the full screen: of about 31,000 sequences, about 1,400 (4.5%) were called active.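 The calls were made as follows: active = median seed-adjusted z-score above 1 or below -1; inactive = the rest.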 The full list was thinned out, with actives kept by preference.

The assay in a line: Novel Modifiers of Survival Motor Neuron (SMN) Protein: Gene Identification via Genome-wide siRNA Screen.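 Also: luminescence tracks full-length SMN protein made from the SMN2 reporter.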 The following applies: HEK293T SMN2-luciferase reporter, siRNA knockdown, 72 h; actives lie on both sides. The gist of the method:
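siRNA screen, 10418 genes ×3 siRNAs; 1 pmol/well, lipid reverse transfection into HEK293T SMN2-luc reporter line. 72 h, 37 °C, 5% CO2; ONE-Glo readout. Data: neg-ctrl normalized, log10, MAD; hit = MAD >1.0 or < -1.0.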
A general note: In a reporter assay the amount or activity of a reporter protein is the signal.
Turning to CCACCUUUGCAACGCGGAATT against TPSD1, the median seed-adjusted z-score was 0.0848 (inactive).
Then CGGUUACGAUAAUGCGUUATT against ENPP5, with -0.0499 (inactive).
The figure for GGAGGGUUUUCACGAUGAATT against AP2B1 is -0.214 (inactive); for ACAUAACCGUUCUUCGAGATT against GTPBP2 it is -0.166 (inactive).
The figure for GCAGAUCCCUUGUUUUCCUTT against APLN is 0.0181 (inactive); for AAAGUGGAUUGCACACAGATT against TGFB1I1 it is 0.887 (inactive).
As for CAAUGGUGUCUACAAGAUUTT against SLCO1C1, the median seed-adjusted z-score is 0.071 (inactive).
Consider GGAGGGUCUUCAUCGCUGATT against POLR2C, for which the median seed-adjusted z-score is -2.95 (active).
On to GAAGGUUGAUUAUCGUAAATT against BCMO1, for which the median seed-adjusted z-score was 0.53 (inactive).
With GGGCGAGUAUGACCGAUCATT against CTRL, the median seed-adjusted z-score was 0.0758 (inactive).
Regarding AUCUAGACUUCUCUUUAUATT against FHL3, the median seed-adjusted z-score was 0.105 (inactive).
Turning to GCAUGAACCAGUUAUCACATT against SCYL2, the median seed-adjusted z-score is -0.0652 (inactive).
On to GGACGUGGACCAUUACUGUTT against LITAF, for which the median seed-adjusted z-score was 0.0771 (inactive).
As for GGACUAUGCAAAGAAUCUATT against RPS6KB1, the median seed-adjusted z-score is 1.4 (active).
The figure for GCCUCAGUGUUAUUCGAUATT against MAP1B is 0.139 (inactive); for AAACAAAACUUGCACUUUATT against RASD1 it is 0.674 (inactive); for GCAGGAUGCUGUCAACAUATT against PSMD4 it is 1.46 (active).
On to GCGAGGCUGUUAACCCUUATT against PRKCQ, for which the median seed-adjusted z-score is 0.692 (inactive).
Then CCCUGACUGCAACUGCUUUTT against LDLRAD2, with -0.459 (inactive); and CCUGAUUUCUUGUGAUACATT against DNAJC24, with -0.0166 (inactive); and GGUGUUAUCCUAUGAGGUATT against MPP4, with 0.13 (inactive).
The figure for CCUGGAUACCCUAAGCAAATT against PSMD2 is -1.44 (active).
Consider CAACAAGCGUAAGACCAAATT against SYTL5, for which the median seed-adjusted z-score was 0.192 (inactive).
Consider GGAUAGGAGUCAUCAGCCUTT against SSTR3, for which the median seed-adjusted z-score was 0 (inactive).
Then GGACAACGAUAACCGAUCATT against CA1, with 0.262 (inactive).
Then GGAUCAAUACUCCAACAAATT against ZNF281, with 1.19 (active).
In the case of CUACUACUUUAAUCCCUAATT against FDFT1, the median seed-adjusted z-score was -0.143 (inactive).
As for GCUGCUAUUUGAUAGACCATT against HNRNPM, the median seed-adjusted z-score was 0.499 (inactive).
Turning to CUGUGGGAGUUAUUGUCAATT against CDH13, the median seed-adjusted z-score is 0 (inactive).
For GAAUCAAGACAAACCCGAATT against TTN, the median seed-adjusted z-score is 0.872 (inactive).
Then GGACAAACACGGACAGUAUTT against EPHB4, with -0.143 (inactive); and UGCGUUUUCUGAUAACUCATT against PTP4A2, with -1.45 (active).
For the sequence GCCUCAGUCUUUGCAGUCUTT against CDCP2, the median seed-adjusted z-score is 0.0708 (inactive).
As to CGACUGGAUGUAUAAGCAUTT against TGIF2LX, the median seed-adjusted z-score is -0.568 (inactive).
Then AAACAGACAGAGAUAAGUATT against UBE2D3, with 1.62 (active).
Then CUUUCACACUCGACACUGATT against HOXA2, with 0.335 (inactive); and CAGUGGUAAGAAAGAGAAATT against NRCAM, with -0.0304 (inactive); and GGCUGAUAAAAAUCCACGATT against RICS, with 0.665 (inactive).
The figure for GGUUUCAAGAUAACCCAAATT against POU2F3 is -1.53 (active); for UGCUCUACUUCUUAAGUGATT against STARD8 it is -0.135 (inactive); for CUAUCAUAGUGACAAGCGATT against GJA5 it is 0.707 (inactive).
As to GAUCCUAUCGUAGACAUGATT against ZNF440, the median seed-adjusted z-score is 0.208 (inactive).
On to GGAUGAUCGAGACCAGUUUTT against XPO4, for which the median seed-adjusted z-score is 0.616 (inactive).
The figure for GCAAGGUUCCUAGCGUGUATT against VCAM1 is 0.19 (inactive).
Regarding GGAGCUCAUUUGACAUGUATT against KIR2DL5B, the median seed-adjusted z-score was 1.72 (active).
Then GCUAAACAGUUCGCAAGGATT against IGF2R, with 0.274 (inactive); and GCAGGUAGCUCAUAUGUUUTT against WDR31, with 0.796 (inactive); and CAUUCGAUCUAGCAAAUUATT against TUBB1, with -0.289 (inactive).
Then GGCGAGAAGAGCAACGUAATT against DDX46, with -1.24 (active); and CAUUGUGAGCUAUAACGAUTT against CDH10, with 0 (inactive).
On to GGGACAAGCUUGACAAGGUTT against TRIM62, for which the median seed-adjusted z-score is -0.000231 (inactive).
Then CGUAAAACCCAUCAAGUUUTT against B3GALNT1, with 0.128 (inactive); and CCCAGUUCCUAGACUGUAUTT against MTMR8, with -0.416 (inactive); and GCUUUGAUGUGAUUCACCUTT against PRKAG3, with -1.03 (active).
The figure for CAAAAGACCUGUAAUAAGATT against MAGT1 is -0.0855 (inactive); for GCUCCAUCAUCGUUGCAUUTT against SYPL2 it is 0.233 (inactive).
The figure for GGAUCAAUGUGACGGAGAATT against EMILIN2 is 0.726 (inactive); for CCUCCUCACCAAACCCAUUTT against SLC5A1 it is -0.812 (inactive).
As for CCAUCUACCAGCUAAUCAATT against PIK3C2G, the median seed-adjusted z-score is 0.0251 (inactive).
The figure for GGAACAUAGUCUUCAGGUATT against KIF20A is 0.906 (inactive); for GUUACGCCCUGAUUCUAAATT against MAT2A it is -1.9 (active).
Then GAGAUAUACGAGGAGAUUATT against TIGD1, with 0.224 (inactive).
In the case of GCCCGAAAGAGAAAGCGAATT against POU5F1, the median seed-adjusted z-score is 0.0495 (inactive).
The figure for GGCCUACAACGAAAGUGAATT against CAMKK1 is 0 (inactive).
The figure for GCAGUGACCUUCAAAGUGATT against PTPRN2 is -0.104 (inactive); for GCCGCUUUCGGAAUAAGAUTT against DGKZ it is 0 (inactive).
Then CAGCAACCAAUGAUAUAUATT against POLR2K, with -3.72 (active).
Consider CAAGUUCUCUUAUCCACCATT against PPP1R15A, for which the median seed-adjusted z-score was 0.539 (inactive).
The figure for GGCCUACAGCAACAAUGGATT against PCDH24 is 0.345 (inactive).
The figure for GUGCUAAAGAUCAUUGAUATT against TRIM32 is 0.109 (inactive); for UGAAGACCCAGAGAUGUAATT against PTN it is -0.174 (inactive); for CGAUGUUGAAGUUACACCATT against ATP13A4 it is -1.09 (active).
The figure for GAAAAGGGAUAACUACGAATT against HIVEP3 is 0.516 (inactive).
For the sequence GUACAGCUCUUAUCGUUCATT against PPRC1, the median seed-adjusted z-score is 0 (inactive).
The figure for GCAUCUAAAGAGCUACAGATT against ZNF584 is 0.172 (inactive); for GGAAAGGAAUGGUCACGAATT against ZNF321 it is -0.642 (inactive); for CAGUCGACCAGUACAUCAATT against PMS1 it is 0.0538 (inactive).
Then GCAGAGUUUCGUACAAGGATT against KPNA6, with -1.54 (active); and GGCUACCUGCAUUCACUGATT against SGK1, with -0.659 (inactive).
In the case of GAAGAAACCUUGACAAAAATT against KHDRBS3, the median seed-adjusted z-score was 0.0681 (inactive).
Then CCACAGAUGUGCAUAAACATT against NFKB2, with -0.132 (inactive); and CACUAGGAAUCACACCGUUTT against TINAG, with 0.374 (inactive); and CCGGUCAACUGUUACGUAUTT against GJA5, with 0.707 (inactive).
The figure for CAAGGUUGAUGGGCGUGUATT against HNRNPA3 is 0.915 (inactive); for GGCCCUAUGUAUAUGCUUUTT against AK3 it is -0.0313 (inactive).
For CGUGGGCUCUAUCUACUAUTT against PUF60, the median seed-adjusted z-score was 2.26 (active).
Then “CGUGGGAUGCUCAAAGAUATT against EZR”, with 0.0344 (inactive); and GCUUUGGAAGGGUUUGAUATT against DCT, with -0.184 (inactive).
The figure for GAUAUUGCACAAAUCUAUATT against UBE2D1 is 0.508 (inactive); for CCUGGAUUACAUCUACUUATT against EPHB6 it is -0.0275 (inactive); for GGUGGUAUCUGUUUCCGUATT against PCAF it is -0.00665 (inactive).
Then GACCCGCGAUUAAACCUCATT against CHST1, with 0.181 (inactive); and GAAUCCGGAUGAGUACUAUTT against PHF17, with 1.01 (active).
Consider GCCUCCAAAGGUUACAUUUTT against UBE2E1, for which the median seed-adjusted z-score is 0.888 (inactive).
Then GCAUUAACCCAAUUGCUCUTT against EDNRB, with 0.119 (inactive); and CCAUCAUCCGGGAUGAGGATT against NPEPL1, with 1.12 (active); and GCCUGAACCUCAUCCUUAUTT against ENPP1, with -0.273 (inactive).
The figure for CAGAACCUGUUGUAGAAAATT against GSPT2 is 0.846 (inactive); for CUUCUACAGUGGUCACCUATT against VPS29 it is -0.408 (inactive); for UGAGUUGCCCUGAUUUGAATT against AIF1 it is -0.0293 (inactive).
As for CCACAACGGACAGUCCAUATT against CYP17A1, the median seed-adjusted z-score is -1.39 (active).
On to GGUACCUGCUGAUUCAGAATT against SLC2A5, for which the median seed-adjusted z-score was -0.429 (inactive).
In the case of GCGACUGUCUCGACAGAUATT against HTT, the median seed-adjusted z-score was -0.234 (inactive).
Then GGCGAUUAGGAAACAUGAATT against PRKX, with 0.0341 (inactive); and CACCUGCUAUGUUACGGGATT against BAT2, with 0.0889 (inactive); and GUUCCAUCUUGAUCGAGUATT against RASSF9, with 0.314 (inactive).
The figure for CCCACAUUCUUGUCCGGCATT against ADAMTS4 is -0.0153 (inactive); for GGAAAUUAGCUGCAGCUGATT against PPP1R2 it is 0.208 (inactive).

Source of the values: PubChem BioAssay AID1347426 (Functional Genomics Laboratory (NCATS/FGL), 2020).
